# Assay results published in the supplement of paper PMC12282887.
# ± gives the standard deviation of the averaged measurements.
# Legend:
# Assay in all cases: promoter activity interaction Z-score (Lux/OD deviation from empty-vector control); higher = stronger promoter induction by the compound
# [1] = tested on: E. coli BW25113 acrABp lux reporter
# Outline: (§1)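 E. coli BW25113 luxCDABE reporter strains grew at 37°C in 40 µl LB Lennox in 384-well plates, with OD600 and luminescence read every 30 min for 12 h. After integration over 0–8 h for wild type or 1–9 h for deletion strains, wells under 10% of the median growth value were removed. Each score is the Z-transformed residual of growth-normalised luminescence fitted against a control.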
# [2] = tested on: E. coli BW25113 micFp lux reporter
# Outline: as §1
# [3] = tested on: E. coli BW25113 ompFp lux reporter
# Outline: as §1
# [4] = tested on: E. coli BW25113 robp lux reporter
# Outline: as §1
# [5] = tested on: E. coli BW25113 soxSp lux reporter
# Outline: as §1
# [6] = tested on: E. coli BW25113 tolCp lux reporter
# Outline: as §1
# [7] = 0.0081 µg/ml, genetic background: wild type
# [8] = 0.0081 µg/ml, genetic background: ΔmarA
# [9] = 0.0081 µg/ml, genetic background: Δrob
# [10] = 0.0081 µg/ml, genetic background: ΔsoxS
# [11] = 0.016 µg/ml, genetic background: wild type
# [12] = 0.016 µg/ml, genetic background: ΔmarA
# [13] = 0.016 µg/ml, genetic background: Δrob
# [14] = 0.016 µg/ml, genetic background: ΔsoxS
# [15] = 0.033 µg/ml, genetic background: wild type
# [16] = 0.033 µg/ml, genetic background: ΔmarA
# [17] = 0.033 µg/ml, genetic background: Δrob
# [18] = 0.033 µg/ml, genetic background: ΔsoxS
compound,measurement,setting,value
CC1(C)S[C@@H]2[C@H](/N=C/N3CCCCCC3)C(=O)N2[C@H]1C(=O)O [Mecillinam],promoter activity interaction Z-score,[1]; [7],0.0459 ± 0.4
same,promoter activity interaction Z-score,[1]; [8],1.25 ± 1.5
same,promoter activity interaction Z-score,[1]; [9],-0.273 ± 0.055
same,promoter activity interaction Z-score,[1]; [10],-0.522 ± 0.019
same,promoter activity interaction Z-score,[1]; [11],-0.377 ± 0.16
same,promoter activity interaction Z-score,[1]; [12],0.612 ± 0.15
same,promoter activity interaction Z-score,[1]; [13],-0.267 ± 0.022
same,promoter activity interaction Z-score,[1]; [14],-0.431 ± 0.57
same,promoter activity interaction Z-score,[1]; [15],0.0507 ± 0.0088
same,promoter activity interaction Z-score,[1]; [16],-0.755
same,promoter activity interaction Z-score,[1]; [17],0.113 ± 0.12
same,promoter activity interaction Z-score,[1]; [18],-0.499 ± 0.14
same,promoter activity interaction Z-score,[2]; [7],0.276 ± 0.25
same,promoter activity interaction Z-score,[2]; [8],0.207 ± 0.062
same,promoter activity interaction Z-score,[2]; [9],0.351 ± 0.025
same,promoter activity interaction Z-score,[2]; [10],-0.288 ± 0.15
same,promoter activity interaction Z-score,[2]; [11],0.194 ± 0.12
same,promoter activity interaction Z-score,[2]; [12],0.155 ± 0.054
same,promoter activity interaction Z-score,[2]; [13],0.474 ± 0.16
same,promoter activity interaction Z-score,[2]; [14],0.251 ± 0.044
same,promoter activity interaction Z-score,[2]; [15],0.824 ± 0.39
same,promoter activity interaction Z-score,[2]; [16],-0.211 ± 0.025
same,promoter activity interaction Z-score,[2]; [17],-0.0142 ± 0.33
same,promoter activity interaction Z-score,[2]; [18],0.562 ± 0.17
same,promoter activity interaction Z-score,[3]; [7],0.00268 ± 0.17
same,promoter activity interaction Z-score,[3]; [8],-0.0176 ± 0.4
same,promoter activity interaction Z-score,[3]; [9],-0.211 ± 0.62
same,promoter activity interaction Z-score,[3]; [10],-0.38 ± 0.044
same,promoter activity interaction Z-score,[3]; [11],-1.12 ± 0.37
same,promoter activity interaction Z-score,[3]; [12],-0.241 ± 0.0076
same,promoter activity interaction Z-score,[3]; [13],-0.807 ± 1.2
same,promoter activity interaction Z-score,[3]; [14],-0.124 ± 0.41
same,promoter activity interaction Z-score,[3]; [15],-1.28 ± 0.79
same,promoter activity interaction Z-score,[3]; [16],-0.894 ± 1.1
same,promoter activity interaction Z-score,[3]; [17],-1.44
same,promoter activity interaction Z-score,[3]; [18],0.0879 ± 0.27
same,promoter activity interaction Z-score,[4]; [7],0.327 ± 0.16
same,promoter activity interaction Z-score,[4]; [8],1.43 ± 0.17
same,promoter activity interaction Z-score,[4]; [9],-0.0357 ± 0.087
same,promoter activity interaction Z-score,[4]; [10],0.198 ± 0.16
same,promoter activity interaction Z-score,[4]; [11],-0.956 ± 0.2
same,promoter activity interaction Z-score,[4]; [12],0.379 ± 0.24
same,promoter activity interaction Z-score,[4]; [13],-1.19 ± 0.41
same,promoter activity interaction Z-score,[4]; [14],0.457 ± 1.5
same,promoter activity interaction Z-score,[4]; [15],-1.37 ± 0.12
same,promoter activity interaction Z-score,[4]; [16],-0.827 ± 0.15
same,promoter activity interaction Z-score,[4]; [17],-1.65
same,promoter activity interaction Z-score,[4]; [18],-1.03 ± 0.28
same,promoter activity interaction Z-score,[5]; [7],0.14 ± 0.081
same,promoter activity interaction Z-score,[5]; [8],0.149 ± 0.16
same,promoter activity interaction Z-score,[5]; [9],0.13 ± 0.12
same,promoter activity interaction Z-score,[5]; [10],0.171 ± 0.015
same,promoter activity interaction Z-score,[5]; [11],0.0658 ± 0.21
same,promoter activity interaction Z-score,[5]; [12],0.371 ± 0.073
same,promoter activity interaction Z-score,[5]; [13],0.0922 ± 0.097
same,promoter activity interaction Z-score,[5]; [14],0.495 ± 0.048
same,promoter activity interaction Z-score,[5]; [15],0.18 ± 0.061
same,promoter activity interaction Z-score,[5]; [16],0.154 ± 0.13
same,promoter activity interaction Z-score,[5]; [17],-0.163 ± 0.38
same,promoter activity interaction Z-score,[5]; [18],0.865 ± 0.22
same,promoter activity interaction Z-score,[6]; [7],0.00505 ± 0.64
same,promoter activity interaction Z-score,[6]; [8],-0.0513 ± 0.34
same,promoter activity interaction Z-score,[6]; [9],-0.155 ± 0.23
same,promoter activity interaction Z-score,[6]; [10],-0.674 ± 0.22
same,promoter activity interaction Z-score,[6]; [11],-0.967 ± 0.5
same,promoter activity interaction Z-score,[6]; [12],-0.771 ± 0.8
same,promoter activity interaction Z-score,[6]; [13],-1 ± 0.24
same,promoter activity interaction Z-score,[6]; [14],-0.0514 ± 0.98
same,promoter activity interaction Z-score,[6]; [15],-0.779 ± 2.4
same,promoter activity interaction Z-score,[6]; [16],-0.938
same,promoter activity interaction Z-score,[6]; [17],0.0896 ± 2.1
same,promoter activity interaction Z-score,[6]; [18],1.16 ± 0.64
